# PubChem BioAssay (EPA / NIEHS)
# Activity calls are given as the source filed them. The calls were made as follows: active = hit-call score of the fitted dose curve at least 0.9, where 1 is the maximum; inactive = score below 0.9.
# Test: ATG_GATA_CIS: Attagene CIS-FACTORIAL HepG2 Assay for human GATA Binding Protein (AID 2282944)
# Details: HepG2 GATA cis-element reporter, Attagene multiplex mRNA; actives raise or lower the signal
# Outline: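 Endogenous transcription factor activity was captured through cis-promoter-driven reporters in transfected HepG2 cells. After 24 h exposure, reporter transcripts were quantified by RT-PCR with fluorescent capillary electrophoresis, and responses fitted both directions against DMSO.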
SMILES,outcome,AC50
CNC(=C[N+](=O)[O-])NCCSCc1csc(CN(C)C)n1,inactive,–
O=C1CCCCCCCCCCCCCC1,inactive,–
CCCC(=O)OC/C=C(\C)CCC=C(C)C,inactive,–
CCCCCCC(O)CCCCCCCCCCC(=O)OC (stereo not drawn),inactive,–
COC(=O)c1ccccc1,inactive,–
O=C(O)/C=C/C(=O)O,inactive,–
O=S(=O)(O)c1cccc2ccccc12,inactive,–
C/C=C(\C)C(=O)OCC/C=C\CC,inactive,–
CC/C=C\CC/C=C/C(OCC)OCC,inactive,–
C=CCOCC(CC)(CO)COCC=C,inactive,–
CN1CCCC1,inactive,–
CCO[Si](CCCN)(OCC)OCC,inactive,–
CCCCCCC1CCC(=O)O1 (stereo not drawn),inactive,–
O=[N+]([O-])c1ccccc1C(F)(F)F,inactive,–
CCC(=O)OCc1ccc(OC)cc1,inactive,–
CCc1cc(C(N)=S)ccn1,inactive,–
CCC(C)=NO,inactive,–
COc1cccc(OC)c1C(=O)O,inactive,–
C=C1CC[C@H]2C[C@@H]1C2(C)C,inactive,–
CCCCCC1CCCC(=O)O1 (stereo not drawn),inactive,–
COC(=O)[C@]1(C)CCC[C@@]2(C)[C@H]1CC=C1C=C(C(C)C)CC[C@@H]12,–,173 µM (active)
Cc1cc2nc3c(=O)[nH]c(=O)nc-3n(C[C@H](O)[C@H](O)[C@H](O)CO)c2cc1C,inactive,–
Cc1cc(-n2nc3ccc(Cl)cc3n2)c(O)c(C(C)(C)C)c1,inactive,–
O=C(OCc1ccccc1)c1ccccc1,inactive,–
CCCCCCC1CCCC(=O)O1 (stereo not drawn),inactive,–
c1ccc(CNc2ncnc3nc[nH]c23)cc1,inactive,–
NC(=O)c1ccc(N)cc1,inactive,–
CC(=O)Nc1c(I)c(NC(C)=O)c(I)c(C(=O)O)c1I,inactive,–
